The record followed here is PubChem BioAssay (NCATS).

SMILES strings stand for the structures. Values without a mark were called inactive. Results filed as inconclusive are left out. Calls of active or inactive are those of the source. The call rests on the fitted dose curve; in most records, active means well fitted curve in the direction sought with a large enough effect; inconclusive means small, poorly fitted or top-dose-only effect, or another doubt; inactive means no such curve, though single readings can be large; an effect the other way counts as inactive or inconclusive.

For assay [1], the target named is Luciferin 4-monooxygenase (Photinus pyralis) (UniProt P08659). Nature of the assay: Primary firefly luciferase (FLuc) qHTS assay for identification of artifact compounds. (AID 1845220). Further: nearly all actives have a fitted effect of over 60% in size.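 On activity change, negative = inhibition: plate controls were DMSO vehicle for no effect and no enzyme for full effect.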 The settings on record: purified firefly luciferase, luminescence, 5 min; series mostly up to 54.1 µM. The gist of the method: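 FLuc 10 nM; luciferin 10 uM; ATP 10 uM; Tris-acetate pH 7.6, Mg-acetate 10 mM; 15 min RT preincubation; 5 min reaction; luminescence.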
A general note: Quantitative high-throughput screening tests each substance at several concentrations.

The nature of assay [2]: Primary fluorescence-based thiol-reactive (MSTI) qHTS assay for identification of artifact compounds. (AID 1845221).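 Further: thiol-reactive compounds lower the probe fluorescence signal; nearly all actives have a fitted effect of over 65% in size.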 The settings on record: MSTI thiol-reactivity probe, 1 h; series mostly up to 53.8 µM. The gist of the method: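 Probe: MSTI 4 uM, PBS pH 7.4, 2% DMSO. Incubation 1 h, RT, light-protected. Readout fluorescence 525/598 nm.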
Assay [3] concerns Nanoluciferase (engineered Oplophorus gracilirostris luciferase). Nature of the assay: Primary Nanoluciferase (NLuc) qHTS assay for identification of artifact compounds. (AID 1845222).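 Further: NLuc secreted into diluted conditioned medium of S16 cells; 0% = DMSO and -100% = no enzyme.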 The settings on record: NLuc-conditioned medium, Nano-Glo luminescence, 5 min; series mostly up to 54.1 µM. The gist of the method:
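NLuc from S16 cell medium (1:55) plus test compounds, 15 min, room temperature. Luminescence after Nano-Glo (1:100) addition, 5 min.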

Assay [4] can be described thus: Primary redox qHTS assay for identification of artifact compounds. (AID 1845223).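 Further: 0% = DMSO and 100% = reference compound.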 The settings on record: Amplex Red/HRP redox cycling with DTT, fluorescence; series mostly up to 53.8 µM. In a few lines:
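Redox-cycling detection via DTT (250 uM final) oxidation coupled to Amplex Red (25 uM)/HRP (250 mU/mL) in HBSS. 15 min preincubation plus 30 min after DTT, room temperature. Ex/Em 525/598 nm; 4-parameter Hill fit against DMSO and 10 uM DA3003.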

Assay [5] addresses Cytochrome P450 3A4 (Homo sapiens) (UniProt P08684). Nature of the assay: qHTS for inhibitors of CYP3A4 against the NCATS DSHEA and TCM libraries (AID 1919971).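 Further: on the % scale 0 is the no-effect control and ±100 the full control effect; inhibition lowers luminescence from luciferin made by CYP3A4.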 The settings on record: recombinant CYP3A4 enzyme activity, luminescence qHTS; series mostly up to 34.1 µM. In a few lines:
(§1)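 Each CYP isoform and its pro-luciferin substrate, at isoform-specific final concentrations, were preincubated 15 min at RT with substances. NADPH regeneration solution (1x) started a 30-45 min reaction, and P450-Glo luminescence was read.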

In assay [6] the target is Cytochrome P450 2C9 (Homo sapiens) (UniProt P11712). Nature of the assay: qHTS for inhibitors of CYP2C9 against the NCATS DSHEA and TCM libraries (AID 1919973).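 Further: luminogenic pro-luciferin CYP2C9 substrate turned into luciferin with NADPH regeneration; on the % scale 0 is the no-effect control and ±100 the full control effect.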 The settings on record: recombinant CYP2C9 enzyme activity, luminescence; series mostly up to 34.1 µM. In a few lines:
as §1

The target of assay [7] is Cytochrome P450 2C19 (Homo sapiens) (UniProt P33261). The assay is described as follows: qHTS for inhibitors of CYP2C19 against the NCATS DSHEA and TCM libraries (AID 1919974).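 Further: luminescence from luciferin released by CYP2C19 oxidation of a pro-luciferin substrate.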 Further: potency means the concentration at half of the fitted maximal effect. On activity change, negative = inhibition: on the % scale 0 is the no-effect control and ±100 the full control effect. The settings on record: CYP2C19 enzyme inhibition, luminescence qHTS; series mostly up to 34.1 µM. In a few lines: as §1
The nature of assay [8]: KB-3-1 P-gp reporter qHTS against the NCATS DSHEA and TCM libraries (AID 1919975). Further: 0% is about no effect. The settings on record: KB-3-1 parental cells, CellTiter-Glo luminescence viability, 72 h; series mostly up to 26.1 µM. In a few lines: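 CellTiter-Glo luminescence viability readout; KB-3-1 parental cells, 500/well, attached ~4 h, then compound for ~72 h, 37C, 5% CO2. Bortezomib intraplate control.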

The target in assay [9] is Cytochrome P450 2D6 (Homo sapiens) (UniProt P10635). Nature of the assay: qHTS for inhibitors of CYP2D6 against the NCATS DSHEA and TCM libraries (AID 1919972). Further: on the % scale 0 is the no-effect control and ±100 the full control effect. The settings on record: CYP2D6 enzymatic inhibition, luminescence qHTS; series mostly up to 34.1 µM. The gist of the method:
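CYP2D6 enzyme with pro-luciferin substrate in manufacturer buffer (typically 100 mM KPO4), preincubated 15 min RT with substances (most at 19.5 nM upward); NADPH regeneration system (1x) started 30–45 min RT reaction; P450-Glo luminescence read after 30 min; quinidine as intraplate control.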

The target of assay [10] is Cytochrome P450 1A2 (Homo sapiens) (UniProt P05177). The assay is described as follows: qHTS for inhibitors of CYPIA2 against the NCATS DSHEA and TCM libraries (AID 1919976). Further: on the % scale 0 is the no-effect control and ±100 the full control effect. The settings on record: recombinant CYP1A2 enzyme activity, luminescence; series mostly up to 37 µM. The gist of the method: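 Reaction started with 1x NADPH regeneration solution and run 30-45 min, room temperature, protected from light, after compounds sat 15 min with CYP1A2 and pro-luciferin substrate. P450-Glo detection gave luminescence; furafylline served as control.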
Sequence of Cytochrome P450 1A2 (Homo sapiens) (P05177 whole entry, looked up): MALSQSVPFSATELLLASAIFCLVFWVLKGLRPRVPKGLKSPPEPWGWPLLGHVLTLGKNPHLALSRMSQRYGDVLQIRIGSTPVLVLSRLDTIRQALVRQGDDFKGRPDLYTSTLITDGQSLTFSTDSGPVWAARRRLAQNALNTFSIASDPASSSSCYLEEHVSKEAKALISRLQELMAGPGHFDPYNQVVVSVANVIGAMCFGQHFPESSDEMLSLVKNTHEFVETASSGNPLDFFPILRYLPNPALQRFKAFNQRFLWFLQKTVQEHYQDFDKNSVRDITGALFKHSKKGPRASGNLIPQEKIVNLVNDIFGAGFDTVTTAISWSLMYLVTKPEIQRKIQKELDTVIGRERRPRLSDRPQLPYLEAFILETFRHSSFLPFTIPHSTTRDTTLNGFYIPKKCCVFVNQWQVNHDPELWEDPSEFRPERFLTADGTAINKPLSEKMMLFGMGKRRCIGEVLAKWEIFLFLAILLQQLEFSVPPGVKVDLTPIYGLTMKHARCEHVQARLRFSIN

Sequence of Cytochrome P450 2C9 (Homo sapiens) (P11712 whole entry, looked up): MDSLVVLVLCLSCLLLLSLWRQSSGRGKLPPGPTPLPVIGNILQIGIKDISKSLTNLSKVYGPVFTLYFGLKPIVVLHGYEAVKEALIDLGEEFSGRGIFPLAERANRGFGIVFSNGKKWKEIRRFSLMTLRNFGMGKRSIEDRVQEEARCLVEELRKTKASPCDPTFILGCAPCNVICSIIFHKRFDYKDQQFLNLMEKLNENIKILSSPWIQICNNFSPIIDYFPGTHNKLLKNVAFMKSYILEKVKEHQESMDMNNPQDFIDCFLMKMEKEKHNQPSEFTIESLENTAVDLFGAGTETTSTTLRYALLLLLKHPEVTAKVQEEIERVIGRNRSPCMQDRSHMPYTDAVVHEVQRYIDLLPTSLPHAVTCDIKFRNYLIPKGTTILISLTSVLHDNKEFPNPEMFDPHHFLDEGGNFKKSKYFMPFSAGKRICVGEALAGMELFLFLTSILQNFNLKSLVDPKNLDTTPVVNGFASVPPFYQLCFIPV
Sequence of Cytochrome P450 3A4 (Homo sapiens) (P08684 whole entry, looked up, canonical isoform): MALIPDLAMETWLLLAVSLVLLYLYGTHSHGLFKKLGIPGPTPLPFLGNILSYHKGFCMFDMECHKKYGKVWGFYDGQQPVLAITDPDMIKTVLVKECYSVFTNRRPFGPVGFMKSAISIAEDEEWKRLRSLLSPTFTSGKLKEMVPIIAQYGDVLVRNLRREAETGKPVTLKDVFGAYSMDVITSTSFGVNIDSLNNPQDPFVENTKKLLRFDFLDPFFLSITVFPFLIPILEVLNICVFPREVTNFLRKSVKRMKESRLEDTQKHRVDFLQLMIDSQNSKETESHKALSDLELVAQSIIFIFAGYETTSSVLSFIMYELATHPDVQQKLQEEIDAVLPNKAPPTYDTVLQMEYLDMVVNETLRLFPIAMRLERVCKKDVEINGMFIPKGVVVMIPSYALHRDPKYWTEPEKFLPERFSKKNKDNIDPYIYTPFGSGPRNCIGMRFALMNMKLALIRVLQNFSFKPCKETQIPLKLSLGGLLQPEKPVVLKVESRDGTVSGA
Sequence of Cytochrome P450 2C19 (Homo sapiens) (P33261 whole entry, looked up): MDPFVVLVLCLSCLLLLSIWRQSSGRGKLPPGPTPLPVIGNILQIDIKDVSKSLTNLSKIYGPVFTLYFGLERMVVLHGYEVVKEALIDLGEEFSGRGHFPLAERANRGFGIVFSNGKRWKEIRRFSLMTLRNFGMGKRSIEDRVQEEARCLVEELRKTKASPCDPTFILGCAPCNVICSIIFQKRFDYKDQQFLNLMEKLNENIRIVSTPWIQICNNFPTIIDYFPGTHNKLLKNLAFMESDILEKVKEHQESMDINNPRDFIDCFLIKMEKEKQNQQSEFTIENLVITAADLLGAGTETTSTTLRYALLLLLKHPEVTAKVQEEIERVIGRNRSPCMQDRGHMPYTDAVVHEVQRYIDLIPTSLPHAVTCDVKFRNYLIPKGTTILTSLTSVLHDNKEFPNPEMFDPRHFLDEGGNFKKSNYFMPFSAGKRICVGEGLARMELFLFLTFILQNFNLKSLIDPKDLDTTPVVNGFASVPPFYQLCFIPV
Sequence of Cytochrome P450 2D6 (Homo sapiens) (P10635 whole entry, looked up): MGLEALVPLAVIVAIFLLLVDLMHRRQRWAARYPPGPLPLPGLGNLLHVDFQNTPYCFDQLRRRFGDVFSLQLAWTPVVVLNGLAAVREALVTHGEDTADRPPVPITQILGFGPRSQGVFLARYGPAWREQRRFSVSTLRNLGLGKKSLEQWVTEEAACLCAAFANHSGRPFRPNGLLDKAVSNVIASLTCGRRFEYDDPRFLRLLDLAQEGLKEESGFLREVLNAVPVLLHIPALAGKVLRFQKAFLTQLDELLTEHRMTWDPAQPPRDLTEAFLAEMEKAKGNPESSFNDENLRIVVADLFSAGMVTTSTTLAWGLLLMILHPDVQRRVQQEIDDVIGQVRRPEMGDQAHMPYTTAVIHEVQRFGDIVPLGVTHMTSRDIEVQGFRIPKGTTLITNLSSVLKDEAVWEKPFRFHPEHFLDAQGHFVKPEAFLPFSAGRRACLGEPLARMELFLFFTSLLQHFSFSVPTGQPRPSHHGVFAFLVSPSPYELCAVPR

For `Cn1ncnc1COc1nn2c(-c3c(F)cccc3F)nnc2cc1C1CCC1`, the Potency entry in assay [1] and in assay [2] was “inactive” each time. In addition, the call in assay [3] and in assay [4] was inactive.
As for `OC1(c2ccc(Cl)cc2)c2ccccc2C2=NCCN21` (stereo not given), the Potency entry in [1] and in [2] was “inactive” each time. Also, the outcome in [3] and in assay [4] was inactive.
On to `CC12CCC3C(CCC4(O)CC(O)CCC34C=O)C1(O)CCC2C1=CC(=O)OC1` (stereo not given), for which the Potency result in assay [1] and in [2] was “inactive” each time. Also, the outcome in [3] and in [4] was inactive.
In the case of `N#C[C@@H](O[C@@H]1O[C@H](CO[C@@H]2O[C@H](CO)[C@@H](O)[C@H](O)[C@H]2O)[C@@H](O)[C@H](O)[C@H]1O)c1ccccc1`, the Potency result in assay [1] and in [2] was “inactive” in each case. The call in [3] and in [4] was inactive.
Turning to `Clc1ccc(N2C[C@H]3CC[C@@H](C2)N3)nn1`, the Potency entry in assay [1] and in assay [2] was “inactive” in each case. Also, the outcome in assay [3] and in [4] was inactive.
Take `CC(=O)OC12C(O)C(C)C3(O)C4C=C(C)C(=O)C4CC(CO)=CC3C1C2(C)C` (stereo not given): the Potency entry in assay [1] and in assay [2] was “inactive” each time. Besides, the molecule was classed as inactive in [3] and in assay [4].
As to `CCC(C)(C#N)O[C@@H]1O[C@H](CO)[C@@H](O)[C@H](O)[C@H]1O` (stereo not given in full), the Potency result in [1] and in assay [2] was “inactive” each time. Besides, the molecule was called inactive in [3] and in assay [4].
In the case of `C=C[C@H]1CN2CC[C@H]1C[C@@H]2[C@@H](O)c1ccnc2ccccc12`, the Potency result in assay [1] and in [2] was “inactive” in each case. Further, the molecule was classed as inactive in assay [3] and in assay [4].
Regarding `CC[C@H]1CN2CC[C@H]1C[C@@H]2[C@@H](O)c1ccnc2ccc(OC)cc12`, the Potency entry in assay [1] and in [2] was “inactive” throughout. For the same molecule, the result in assay [3] and in [4] was inactive.
As to `O=C(N1CCOCC1)N1CCN(c2ccc(Cl)cc2)CC1`, the Potency entry in assay [1] and in assay [2] was “inactive” throughout. The molecule was called inactive in assay [3] and in assay [4].
Regarding `CC(N)Cc1c[nH]c2ccccc12` (stereo not given), the Potency entry in [1] and in [2] was “inactive” each time. Moreover, the result in assay [3] and in assay [4] was inactive.
Take `C/C=C(\C)C(=O)OC1CC2C(CC=C3CC(OC4CC(OC)C(OC5CC(OC)C(OC6OC(C)C(OC7OC(CO)C(O)C(O)C7O)C(OC)C6O)C(C)O5)C(C)O4)CCC32C)C2(O)CCC(C(C)=O)C12C` (stereo not given): the outcome in assay [1] is “inactive [at 11.6 µM]”. In assay [2], the activity change, negative = thiol reactive was 19.1% [at 11.5 µM]. The activity, negative = inhibition in assay [3] is 4.82% [at 11.6 µM]. The redox activity (% of DA3003) in assay [4] was 4.57% [at 11.5 µM].
Consider `CCCCCCn1c(=O)c(C(=O)Nc2ccc(C(=O)OCCC)cc2)c(O)c2ccccc21`, for which, in [1], the activity change, negative = inhibition was 0.207% [at 11.6 µM]. In [2], the activity change, negative = thiol reactive was -6.91% [at 11.5 µM]. The activity, negative = inhibition in assay [3] was 1.06% [at 11.6 µM]. For the same molecule, the redox activity (% of DA3003) in assay [4] was -1.37% [at 11.5 µM].
Take `CC(C)(O)[C@H]1O[C@H]2CC[C@@]3(C)[C@@](O)(CC[C@H]4Cc5c([nH]c6ccccc56)[C@@]43C)C2=CC1=O`: the Potency result in [1] is “inactive”. In addition, the outcome in assay [3] and in assay [4] was inactive.
Regarding `COCC1OC(=O)c2coc3c2C1(C)C1=C(C3=O)C2CCC(=O)C2(C)CC1O` (stereo not given), the Potency entry in assay [1] was “inactive”. Further, the result in assay [3] and in assay [4] was inactive.
Turning to `CC1C/C=C/C(O)C(O)CC/C=C/c2cc(O)cc(O)c2C(=O)O1` (stereo not given), in [1], the Potency entry was “inactive”. Moreover, the molecule was classed as inactive in [3] and in assay [4].
In the case of `COc1c(C(C)C)cc2c(c1O)[C@@]1(C(=O)O)CCCC(C)(C)C1CC2` (stereo not given in full), the Potency entry in assay [1] is “inactive”. Also, the molecule was classed as inactive in [4].
On to `COC1=CC(=O)O[C@@H](/C=C/c2ccccc2)C1`, for which the Potency result in assay [1] and in assay [2] was “inactive” in each case. The call in [3], in assay [4], in assay [5], in assay [6] and in assay [8] was inactive. The Potency in assay [7] was 14.1 µM (active).
As to `CNC(C)C(O)c1ccc(O)cc1` (stereo not given), the outcome in assay [5], in [9], in assay [6], in assay [8] and in assay [10] was inactive. The Potency result in [7] is “inactive”.
As for `C[C@@H]1C(=O)O[C@H]2[C@H](O)[C@@]34[C@@H]5OC(=O)[C@@]3(O[C@@H]3OC(=O)[C@@H](O)[C@@]34[C@H](C(C)(C)C)[C@H]5O)[C@@]12O`, the Potency entry in assay [1] is “inactive”. Moreover, the call in [3] and in assay [4] was inactive.
With `CC1=CC2/C=C(\C)CCC(O)C3OC(C)(C)OC3CC(=O)OC23C(=O)NC(CC(C)C)C3C1C` (stereo not given), the Potency entry in [1] is “inactive”. Also, the outcome in [3] and in assay [4] was inactive.
Take `CC(=O)O[C@H]1C[C@@H](OC(C)=O)C(C)(C)C2C[C@@H](O)[C@]3(C)C(CC[C@@]4(C)[C@H](C5=CC(=O)OC5O)C[C@H]5O[C@]543)[C@]21C` (stereo not given in full): the Potency entry in assay [1] was “inactive”. Besides, the call in [3] was inactive.
